# Screens from PubChem.
# This excerpt belongs to a sample that is enriched for hits.
# Tg IFNy HTS: T. gondii growth inhibition with IFN-gamma, primary screen, cell-based. Toxoplasma gondii growth in IFN-gamma-treated host cells; hits give low values. activity change, negative = inhibition, % (no concentration beside the values). hit rate 3.8% among 69,000. AID 1259416, 2018; in the data active means activity change below about -70%, passing the limit was not always enough;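 further: host cells are HeLa cells infected with Toxoplasma gondii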
# Numbers without * were called inactive; i = inactive.
SMILES,Tg IFNy HTS
Cn1c(SCC(=O)C(C)(C)C)nnc1-c1cc(C(C)(C)C)nn1Cc1ccc(F)cc1,-42.4
Cc1ccccc1CCNC(=O)c1ccc(-c2nc(CN3CCN(c4ccccc4)CC3)c(C)o2)cc1,-71.3*
CN(Cc1cccc(C(=O)Nc2ccnn2C)c1)Cc1cc(C2CC2)n[nH]1,-3.4
CC(C)CC(NC(=O)c1cnnn1-c1ccccc1)c1ncnn1C (stereo not given),-23.5
O=C(CC1CCCC1)NC1CCC2(CCC(=O)N2)CC1 (stereo not given),173.7
COC(=O)C(Cc1ccc(OCCn2c(=O)sc3cc(C(=O)c4ccccc4)ccc32)cc1)C(=O)OC,-86.7*
CC(C)[C@H]1c2ccc(F)cc2CC[C@@]1(CCN(C)CCCc1nc2ccccc2[nH]1)OC(=O)C1CC1,-86.1*
CSc1ccc(CN(C(=O)CC2CCOCC2)C2CC2)cc1,-1.6
O=C(COc1ncnc2cc(Cl)ccc12)c1ccc(OC(F)(F)F)cc1,-44.7
Cc1ccc(-c2cc3c(=O)n(Cc4nc(-c5ccc(Cl)cc5)oc4C)ccn3n2)cc1C,125.8
Cc1ccc(-c2nc3ccccc3[nH]2)cc1,-14.3
FC(F)(F)c1ccc(-c2cc(NC3CCNCC3)nc3[nH]ccc23)nc1,-3.2
Cc1cccc(-c2nc(Cn3nnc(C(=O)NCc4ccc(Br)cc4)c3C)c(C)o2)c1,-32.0
COCCN(Cc1ccc(C)cc1)C(=O)c1ccc(N(C)S(C)(=O)=O)cc1,-6.6
CN1c2ccsc2-c2nc(SCc3ccc(Cl)cc3)ncc2S1(=O)=O,-85.0*
O=c1oc2ccccc2cc1-c1nn(-c2ccccc2)cc1CO,14.7
CCOc1ccc(-c2nc(Cn3nnc(C(=O)Nc4c(C)cccc4C)c3C)c(C)o2)cc1,-93.8*
NC1CCc2c(ccc(=O)n2CC2CC2)C1 (stereo not given),-20.5
CCn1c(C2CCCN(C(=O)NCc3ccc(Cl)cc3)C2)n[nH]c1=O (stereo not given),4.9
CCCC(=O)N1CCc2c([nH]c3ccccc23)C1c1ccc(C)cc1 (stereo not given),-49.3
Cc1ccc2[nH]c3c(=O)n(CCc4cnc[nH]4)cnc3c2c1,44.2
CCCN1CCC(c2cc3c(ncn3C(C)C)c(-c3cnn(C)c3)n2)CC1,1.3
COCc1ccc(CN2CCC3(CC2)C(=O)N(C2Cc4ccccc4C2)C(=O)N3CC(C)C)o1,16.1
CCOc1ccccc1NC(=O)C(=O)NCCc1sc(-c2ccc(F)cc2)nc1C,38.1
Cc1cccnc1CN(C)C1CCN(Cc2cccnc2)CC1,-1.5
SMILES,Tg IFNy HTS
CC(Cc1ccc2c(c1)OCO2)CN1CC2C[C@@H](O)CN2C[C@H]1C (stereo not given in full),-86.2*
CCc1nnc(NC(=O)c2ccc(S(=O)(=O)NCC(C)C)cc2)s1,-74.8*
CN1C(=O)CCc2cc(NC(=O)c3cccs3)ccc21,85.5
Cc1noc(C)c1CN1CC2(CCN(C(=O)N(C)C)C2)CC1=O (stereo not given),28.6
Cc1ccccc1-c1nc2cnccn2c1NCCC(=O)N1CCCC(C)C1 (stereo not given),166.2
O=C1CCCc2c1[nH]c1ccc(-c3ccccc3CO)cc21,-74.8*
CCCNC(=O)N1CC2(CCN(S(=O)(=O)c3ccccc3)CC2)c2c(n(C)c3cc(OC)ccc23)[C@H]1CO,-57.7
CN1C(=O)[C@@H]2CN(c3ncccn3)C[C@@H]2C12CCN(S(C)(=O)=O)CC2,-48.9
O=c1sc2ccccc2n1CCCOc1ccccc1,-9.6
CCN(CC)C1CCN(Cc2cccc(C(=O)Nc3nccn3C)c2)C1 (stereo not given),10.8
CC(C)C(=O)N1CCc2cc(C(O)CN3CCN(c4cnccn4)CC3)ccc21 (stereo not given),-46.1
Cc1ccc(C2c3[nH]c4ccccc4c3CCN2C(=O)c2cccs2)cc1 (stereo not given),-63.7
Cc1cnc(C(=O)NCC2OCCc3cn(C)nc32)cn1 (stereo not given),i
Cc1cc(NC(=O)N2CCC3(CC2)Nc2ccccc2-n2cccc23)ccc1Br,-116.4*
CCCCC(CC)CNC(=O)CCC1Nc2c3ccccc3nc(=S)n2C1=O (stereo not given),6.8
COc1ccccc1-n1cc(-c2ccnc(NCCc3cnccn3)n2)cn1,-27.6
CCOc1ccccc1NC(=O)N1CCc2nc(N3CCOCC3)[nH]c(=O)c2C1,97.4
CCOC(=O)c1nc(NCc2ccc(Cl)cc2)c2ccccc2n1,-26.6
COc1ccc2c(c1)OCC(Cc1ccc(OC)c(OC(C)=O)c1)C2=O (stereo not given),-84.0*
Cc1ccc(C(=O)N2CCC(N3CCOCC3)CC2C(=O)O)cc1C (stereo not given),-1.3
O=S(=O)(O)c1cc(I)c(O)c2ncccc12,9.9
O=C(c1cc2cccnc2n(Cc2ccc(F)cc2)c1=O)N1CCN(c2ccccc2Cl)CC1,-84.4*
COc1ccc(N2CC3(CCN(c4cnccn4)C3)CC2=O)cc1 (stereo not given),-0.5
O=C(NCc1ccc(Cl)cc1)c1c(O)c2cccnc2n(-c2ccc(F)cc2)c1=O,-105.1*
Cc1cc(C)cc(C(=O)N2CCC3(CC2)NC(=O)c2cc(Cl)ccc2N3C)c1,48.4
SMILES,Tg IFNy HTS
CC1CCC(NC(=O)CN2C(=O)CCc3cc(S(=O)(=O)N4CCC(C)CC4)ccc32)CC1 (stereo not given),-69.8
Cc1cnc(N(C)Cc2cc(C3CC3)n[nH]2)nc1N(C)C,8.0
Cc1oc(-c2cccc(Cl)c2)nc1CN(C)S(=O)(=O)c1ccc(F)cc1,-16.2
COc1cccc(NC(=O)c2nc(Nc3ccc(Cl)cc3)c3ccccc3n2)c1,-56.3
CCn1c(C2CCCN(C(=O)CCn3nnc4ccccc43)C2)nn(C)c1=O (stereo not given),-49.5
COc1cc(NC(=O)c2cncc(Br)c2)c(OC)cc1Cl,3.5
CC1c2ncc(COc3cccnc3)n2CCN1S(=O)(=O)N(C)C (stereo not given),-3.4
CCOc1cccc(C2c3[nH]c4ccccc4c3CCN2C(=O)c2ccccc2F)c1 (stereo not given),-64.5
CCN1C(=O)N(Cc2cccc(OC)c2)C(=O)C12CCN(CC(c1ccccc1)c1ccccc1)CC2,9.1
Cc1cc(C(C)(C)CC(C)(C)C)ccc1OCCOCC[N+](C)(C)Cc1ccccc1,-84.7*
COC(=O)c1ccc(C(=O)OC)c(NC(=O)C(C)C)c1,6.3
O=C(O)CCn1c(=O)sc2ccccc21,6.7
CC(C)C(=O)c1cc(-c2cnc(N(C)C)nc2)cn1CC1CC1,-6.1
CC(=O)N1CCc2c([nH]c3ccccc23)C12C(=O)N(C)c1ccccc12 (stereo not given),492.2
CC(=O)Oc1ccc(NC(=O)CC2Nc3ccccc3NC2=O)cc1 (stereo not given),4.3
O=C(O)CCC(=O)Nc1ccc(S(=O)(=O)N2CCCC2)cc1,150.9
CCCSc1ncc(CN(C)CC2CCN(C(C)C)CC2)cn1,-10.0
O=C(CCCCC1SCC2NC(=O)NC21)NC1(c2ccc3c(c2)OCO3)CCCC1 (stereo not given),-2.4
COc1ccc2c(c1)NC1(CCN(C(=O)COc3cccc(C)c3)CC1)c1cccn1-2,-129.4*
COc1ccc(NC(=O)c2nc(Nc3ccc(Cl)cc3)c3ccccc3n2)cc1Cl,56.5
COCCC(=O)NC1CCC2(CCC(=O)N2Cc2ccncc2)CC1 (stereo not given),1.0
C=CCN1C(=O)CCC12CCN(Cc1c(C)noc1C)CC2,9.1
OC1(c2cccc(C(F)(F)F)c2)CCN(CC2CCOC2)CC1 (stereo not given),-9.1
NC(=O)N1Cc2nccn2CC(COc2cccnc2)C1 (stereo not given),-100.4*
CSc1sc(NC(=O)Nc2cccc(C(F)(F)F)c2)cc1C#N,-2.4
